Laboratory results taken from PubChem BioAssay AID1159580 (chemical genetic matrix, 2015).
About 2,000 (36%) of roughly 5,500 compounds were called active. About 18% were inconclusive and are not listed. Cut-off read from the data, not from the text of the source: active = normalized growth mostly below about 0.91 (no sharp cut-off); inconclusive = no clear call, values can overlap the other calls; inactive = mostly above about 0.92. The list shows a part of the results.

Assay: chemical genetic growth profiling, strain panel (AID 1159580);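 note: tested at 20 µM; growth read once vehicle control cultures reached saturation at 30 °C; 1 = growth at the plate median or of vehicle wells; lower values mean less growth of the strain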
Conditions: growth OD

Measured: normalized growth

O=C(NCCSCc1ccc(Cl)cc1)c1ccc(Cl)cc1
active: S. cerevisiae deletion strains, locus YBR229C, strain ROT2, active compounds read low 0.919 | S. cerevisiae deletion strains, locus YGR078C, strain PAC10, active compounds read low 0.902 | S. cerevisiae deletion strains, locus YHR030C, strain SLT2, active compounds read low 0.0946 | S. cerevisiae deletion strains, locus YHR087W, strain rtc3, active compounds read low 0.903 | S. cerevisiae deletion strains, locus YJL187C, strain SWE1, active compounds read low 0.897 | S. cerevisiae deletion strains, locus YLR085C, strain ARP6, active compounds read low 0.724 | S. cerevisiae deletion strains, locus YMR219W, strain ESC1, active compounds read low 0.932 | S. cerevisiae deletion strains, locus YNL153C, strain GIM3, active compounds read low 0.907 | S. cerevisiae deletion strains, locus YNL298W, strain CLA4 (second series), active compounds read low 0.684 | S. cerevisiae strains, strain wild type, active compounds read low 0.887
inactive: S. cerevisiae deletion strains, locus YAL013W, strain DEP1, active compounds read low 0.941 | S. cerevisiae deletion strains, locus YDL101C, strain DUN1, active compounds read low 0.915 | S. cerevisiae deletion strains, locus YDR150W, strain NUM1, active compounds read low 0.925 | S. cerevisiae deletion strains, locus YEL061C, strain CIN8, active compounds read low 1.02 | S. cerevisiae deletion strains, locus YJR043C, strain POL32, active compounds read low 0.948 | S. cerevisiae deletion strains, locus YJR075W, strain HOC1, active compounds read low 0.954 | S. cerevisiae deletion strains, locus YLR039C, strain RIC1, active compounds read low 1.09 | S. cerevisiae deletion strains, locus YLR058C, strain SHM2 (second series), active compounds read low 0.972 | S. cerevisiae deletion strains, locus YLR262C, strain YPT6, active compounds read low 1.01 | S. cerevisiae deletion strains, locus YML094W, strain GIM5, active compounds read low 0.881 | S. cerevisiae deletion strains, locus YMR263W, strain SAP30, active compounds read low 0.954 | S. cerevisiae deletion strains, locus YMR307W, strain GAS1, active compounds read low 0.849 | S. cerevisiae deletion strains, locus YNL128W, strain TEP1, active compounds read low 0.965 | S. cerevisiae deletion strains, locus YNL322C, strain KRE1, active compounds read low 0.961 | S. cerevisiae deletion strains, locus YNR030W, strain Alg12, active compounds read low 0.936 | S. cerevisiae deletion strains, locus YPL055C, strain LGE1, active compounds read low 0.893 | S. cerevisiae deletion strains, locus YPL241C, strain CIN2, active compounds read low 1.03 | S. cerevisiae deletion strains, locus YPR135W, strain CTF4, active compounds read low 1.07
